AHR activator: AHR activators, primary screen, cell-based, luminescence, luciferase reporter, human. AHR-responsive luciferase reporter cells. activation, % at 5 µM. 2.5% of 320,000 active. AID 2796, 2010; in the data active = activation above about 47%;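 also: 0% = vehicle wells and 100% = reference agonist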
Target sequence (P35869 whole entry, looked up): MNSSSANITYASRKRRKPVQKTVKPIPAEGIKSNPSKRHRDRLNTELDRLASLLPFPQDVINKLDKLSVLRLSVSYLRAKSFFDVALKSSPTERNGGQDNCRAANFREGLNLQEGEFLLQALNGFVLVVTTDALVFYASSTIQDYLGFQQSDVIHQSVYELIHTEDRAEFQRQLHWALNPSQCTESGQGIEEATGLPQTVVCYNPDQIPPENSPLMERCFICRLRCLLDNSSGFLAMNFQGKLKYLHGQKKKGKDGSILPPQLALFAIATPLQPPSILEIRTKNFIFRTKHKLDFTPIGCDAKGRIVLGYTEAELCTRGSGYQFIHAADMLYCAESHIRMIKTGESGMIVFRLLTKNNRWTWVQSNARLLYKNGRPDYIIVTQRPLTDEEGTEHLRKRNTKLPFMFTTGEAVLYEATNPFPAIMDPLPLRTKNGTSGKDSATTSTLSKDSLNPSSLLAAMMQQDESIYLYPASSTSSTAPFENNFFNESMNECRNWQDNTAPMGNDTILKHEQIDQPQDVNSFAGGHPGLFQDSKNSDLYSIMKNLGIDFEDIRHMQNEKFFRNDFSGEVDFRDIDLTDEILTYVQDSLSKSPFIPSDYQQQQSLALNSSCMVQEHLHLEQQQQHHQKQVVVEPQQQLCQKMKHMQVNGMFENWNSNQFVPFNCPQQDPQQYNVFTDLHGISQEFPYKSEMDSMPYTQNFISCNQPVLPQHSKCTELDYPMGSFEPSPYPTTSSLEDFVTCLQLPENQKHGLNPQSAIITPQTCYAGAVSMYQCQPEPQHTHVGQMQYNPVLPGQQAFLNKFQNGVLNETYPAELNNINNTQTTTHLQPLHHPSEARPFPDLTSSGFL
MITF act: activators of MITF-driven TRPM1 promoter reporter, primary screen, cell-based, SK-MEL-5, luciferase, single point; SK-MEL-5 TRPM1-promoter luciferase, 24 h; % of positive control, neutral wells = 0; activation, % at 12.5 µM; 0.75% of 300,000 active; AID 588334, 2011;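 active = mean activation of at least 80% with every replicate also reaching 80%; inconclusive = mean reaches 80% but some replicate falls short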;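 also: 0% = neutral control wells and 100% = parthenolide positive control wells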
GAA850 FXN act: FXN promoter activators, primary screen, cell-based, luciferase luminescence, HEK293 lucGAA850; HEK293 lucGAA850 FXN promoter luciferase reporter, 24 h; percent of 10 µM SAHA response; AID 540364, 2011; activation, % at 6 µM; 0.56% of 360,000 active;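 active = activation above the average of all compounds screened plus 3 SD, cutoff fixed separately per campaign, cut at about 7.5% in these data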;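 also: 0% = DMSO wells and 100% = 10 µM SAHA wells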
esBAF inh: Bmi1 luciferase reporter increase in mESCs, primary screen, esBAF inhibitor project, mouse ES cells, Bmi1 luciferase knock-in, single point; 24 h; 100% = twice the neutral-well signal; reporter increase, % at 12.5 µM; 2% of 350,000 active; AID 602393, 2012; in the data active = activation above about 40%; inconclusive = no clear call, values can overlap the other calls;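 also: 0% = median of the plate's neutral control wells and 100% = double that signal; a rise in the Bmi1 reporter signal indicates esBAF inhibition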
Wnt bcat act: Wnt/beta-catenin pathway activators, primary screen, cell-based, plate reader, single point | 1.2% of 300,000 active | Wnt/beta-catenin reporter cell assay, activator | activation, % at 9.35 µM; in the data active = activation above about 30%, passing the limit was not always enough; inconclusive = no clear call, values can overlap the other calls;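 also: 0% = neutral control wells and 100% = positive control wells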
The depositor's hits bear a star. Hits are enriched below; roughly 4.2% of the tested compounds scored in any of these assays.

How did CS/C(N)=N/C(=S)Nc1cccc(Cl)c1 do in these assays?
AHR activator: -1; MITF act: 27; GAA850 FXN act: 3; Wnt bcat act: 45*

Results for CC(C)NC(=O)N(C)C[C@H]1Oc2c(NC(=O)Nc3ccc4c(c3)OCO4)cccc2C(=O)N([C@@H](C)CO)C[C@H]1C ?
esBAF inh: -1

What do the screens show for `O=C(N/N=C\c1cc2c(cc1Cl)OCO2)c1cccs1`?
AHR activator: 78*; MITF act: 21; GAA850 FXN act: 2; esBAF inh: 53*; Wnt bcat act: 6

Results for Cc1onc(-c2ccccc2)c1C(=O)NCc1ccc(Cl)cc1 ?
MITF act: 1; GAA850 FXN act: 1; esBAF inh: -4; Wnt bcat act: -2

How did O=C(C[C@@H]1C[C@H]2c3cc(NC(=O)C4CCC4)ccc3O[C@H]2[C@H](CO)O1)NCC(F)(F)F do in these assays?
esBAF inh: -2

Results for CC(C)c1ccc(N=C2NN=C(c3cccs3)CS2)cc1 ?
AHR activator: 18; MITF act: 100*; GAA850 FXN act: 5; Wnt bcat act: -3

Results for CCOC(=O)c1c(C)[nH]c(C(=O)COC(=O)C2CC2)c1C ?
MITF act: 86*; GAA850 FXN act: 5; esBAF inh: inconclusive; Wnt bcat act: -23

What do the screens show for `CNC[C@@H]1Oc2ccc(NS(C)(=O)=O)cc2C(=O)N([C@H](C)CO)C[C@H]1C`?
esBAF inh: 0

Results for N/C(=N\OC(=O)C12CC3CC(CC(C3)C1)C2)c1ccccn1 ?
AHR activator: 8; MITF act: 98*; GAA850 FXN act: 7; esBAF inh: 75*

Results for Cc1ccc(C(=O)Nc2cccc(C(=O)NC3CCCC3)c2)cc1 ?
AHR activator: 37; MITF act: 33; GAA850 FXN act: 1; esBAF inh: 50*; Wnt bcat act: 2

What do the screens show for `C/C=C/c1cnc2c(c1)C(=O)N([C@H](C)CO)C[C@@H](C)[C@@H](CN(C)C(=O)Cc1ccccn1)O2`?
esBAF inh: 12

Results for Nc1nc(NCC2CCCO2)nc(Nc2ccccc2)c1[N+](=O)[O-] (stereo not given) ?
AHR activator: 3; MITF act: 18; GAA850 FXN act: 0; Wnt bcat act: 0

Results for Cc1nc2cc3nc(C(F)(F)F)[nH]c3cc2[nH]1 ?
AHR activator: 50*; MITF act: 13; GAA850 FXN act: 2; Wnt bcat act: 2

What do the screens show for `C[C@@H]1CN([C@H](C)CO)C(=O)c2cccc(NS(=O)(=O)c3ccccc3)c2O[C@H]1CN(C)C(=O)Nc1ccccc1`?
esBAF inh: 0

Results for Cc1ccc(-n2nc(CC#N)c(C#N)c2N)cc1 ?
AHR activator: 38; MITF act: 0; GAA850 FXN act: 2

Results for CCCC#Cc1ccc2c(c1)O[C@H](CN(C)C)[C@H](C)CN([C@H](C)CO)S2(=O)=O ?
esBAF inh: -2

Results for Fc1ccc(CNc2ccn3nc(-c4ccccc4)cc3n2)cc1 ?
GAA850 FXN act: 2; esBAF inh: 64*; Wnt bcat act: -2

What do the screens show for `COc1ccc(N/N=C(\C#N)C(=N)N2CCOCC2)cc1`?
AHR activator: 19; MITF act: 17; GAA850 FXN act: 2; Wnt bcat act: 3

How did Cc1cc(C)c2cccc(NC(=S)NC(=O)c3ccccc3)c2n1 do in these assays?
AHR activator: 45; MITF act: -9; GAA850 FXN act: 5; esBAF inh: 5; Wnt bcat act: -2

Results for CCOC(=O)c1[nH]c2ccccc2c1NC(=O)CC ?
AHR activator: 60*; MITF act: -15; GAA850 FXN act: 1; esBAF inh: -7; Wnt bcat act: 0

How did COC(=O)c1c(C)[nH]c(C(=O)CSc2nnnn2-c2ccccc2)c1C do in these assays?
AHR activator: 7; MITF act: -2; GAA850 FXN act: 2; esBAF inh: 48*; Wnt bcat act: -3

Results for CN(C)C(=O)c1cccc(-c2ccc([C@@H]3[C@H]4CN(S(C)(=O)=O)CCCCN4[C@H]3CO)cc2)c1 ?
esBAF inh: 6

Results for FC(F)(F)c1cc(-c2ccco2)nc(NCc2cccnc2)n1 ?
AHR activator: 37; MITF act: -3; GAA850 FXN act: 0; esBAF inh: 3; Wnt bcat act: -5

Results for CC(C)C/C=C1\CCc2c([nH]c3ccccc23)C1=O ?
AHR activator: 64*; MITF act: 62; GAA850 FXN act: 2; esBAF inh: 52*; Wnt bcat act: 39*

How did Cc1ccc(Nc2n[nH]c(=S)s2)cc1C do in these assays?
GAA850 FXN act: 2; esBAF inh: 51*; Wnt bcat act: 12

How did Cc1ccccc1C(=O)O/N=C(\N)c1ccc([N+](=O)[O-])cc1 do in these assays?
AHR activator: 15; GAA850 FXN act: 0; esBAF inh: 57*; Wnt bcat act: 25

Results for CCn1cc(Br)c(C(=O)Nc2nccs2)n1 ?
AHR activator: 57*; MITF act: 24; GAA850 FXN act: 1; esBAF inh: 16; Wnt bcat act: 16

Results for O=C(CSc1nncs1)Nc1ccc2c(c1)OCCO2 ?
AHR activator: 31; MITF act: 32; GAA850 FXN act: 4; esBAF inh: 7; Wnt bcat act: 11

Results for COc1cc(N2Cc3ccccc3C2)ccc1C=O ?
AHR activator: 12; GAA850 FXN act: -2; esBAF inh: 51*; Wnt bcat act: 7

What do the screens show for `N/C(=N\OC(=O)Cc1cccs1)c1cccc([N+](=O)[O-])c1`?
AHR activator: 1; MITF act: 20; GAA850 FXN act: 4; esBAF inh: 34; Wnt bcat act: 5

How did C/C(Cl)=C/CSc1nn2c(=O)c3ccccc3nc2s1 do in these assays?
AHR activator: 14; MITF act: inconclusive; GAA850 FXN act: 2; esBAF inh: 34

How did C[n+]1ccc(/C=C/c2ccccc2O)c2ccccc21 do in these assays?
AHR activator: 63*; MITF act: -8; GAA850 FXN act: -1; Wnt bcat act: 1

How did CNC(=O)C[C@H]1CC[C@H]2[C@@H](COc3ccc(NC(=O)c4ccc(F)cc4)cc3C(=O)N2C)O1 do in these assays?
esBAF inh: -3

What do the screens show for `Cc1cc(C)nc(/N=C2\NC(=O)CC(C(=O)O)N2c2ccc(Oc3ccccc3)cc2)n1` (stereo not given)?
AHR activator: -3; GAA850 FXN act: 1; esBAF inh: -4; Wnt bcat act: -6

Results for C(/C=C/c1ccco1)=N/N1CCN(c2ccccc2)CC1 ?
AHR activator: 11; MITF act: 113*; GAA850 FXN act: 4; esBAF inh: 25

What do the screens show for `CCOC(=O)c1cc(-c2ccc(OC(F)F)cc2)nc2c1c(=O)[nH]c(=O)n2C`?
AHR activator: 61*; MITF act: 2; GAA850 FXN act: 2; esBAF inh: -3; Wnt bcat act: -5

Compound activity: PubChem, several laboratories
